# Experimental data from PubChem BioAssay (NCATS).
# Records with an inconclusive call do not appear. Active and inactive are the calls of the source. Calls come from the whole dose curve; as a rule, active = well fitted cell-killing curve with a large enough effect; inconclusive = small, poorly fitted or top-dose-only effect, or effect the other way; inactive = no such curve, though single readings can be large or run the other way.
# Test: Quantitative High-Throughput drug screen in 47 multiple myeloma cell lines against the NCATS MIPE library collection: PE2_PLB cell viability assay (AID 1919869); note: nearly all actives have a fitted effect of over 35% in size
# Details: PE2_PLB myeloma cells viability, ATP luminescence, 48 h; series mostly up to 45.8 µM; viability (% of control): at the top concentration
# Source text: PI: Beverly A. Mock Ph.D.
# Laboratory of Cancer Biology and Genetics,
# Center for Cancer Research, National Cancer Institute,
# National Institute of Health, Bethesda, Maryland
# Drug resistance and disease progression are common in multiple myeloma (MM) patients, underscoring the need for new therapeutic combinations. […] We hypothesized that effective combinations would reduce MYC expression and enhance p16 activity. […] These preclinical data identify potentially useful drug combinations for evaluation in drug-resistant MM and reveal potential mechanisms of combined drug sensitivity.
# Described herein is the primary MIPE qHTS used to cherrypick compounds. Validated compounds were then further tested for potential synergistic activiy.
# [1] Peat TJ, Gaikwad SM, Dubois W, Gyabaah-Kessie N, Zhang S, Gorjifard S, Phyo Z, Andres M, Hughitt VK, Simpson RM, Miller MA, Girvin AT, Taylor A, Williams D, D'Antonio N, Zhang Y, Rajagopalan A, Flietner E, Wilson K, Zhang X, Shinn P, Klumpp-Thomas C, McKnight C, Itkin Z, Chen L, Kazandijian D, Zhang J, Michalowski AM, Simmons JK, Keats J, Thomas CJ, Mock BA. Drug combinations identified by high-throughput screening promote cell cycle transition and upregulate Smad pathways in myeloma. Cancer Lett. 2023 Aug 1;568:216284. doi: 10.1016/j.canlet.2023.216284. Epub 2023 Jun 24. PMID: 37356470; PMCID: PMC10408729.
# SEQUENCE No. (e.g., 1, 2, 3, etc.); […] (e.g., Cells, Incubation, Reagent, etc.); VALUE and DESCRIPTION.
# 1; Cells; 5 uL; white, solid bottom 1536-well Greiner assay plate.
# 2; Compounds; 23 nL; Kalypsis pin tool (Wako USA) equipped with a 1536-well pin head to transfer to the assay plates.
# 3; Incubation; 48 hours; 37C incubation.
# 4; Reagent;5uL; CellTiter Glo (Promega).
# 5; Detector; 425V; Luminescence; Viewlux PerkinElmer.
# NOTES (numbers refer to Sequence numbers above)
# 1. The cell-based screening methods employed in this study were like those previously published. Briefly, the corresponding myeloma cell lines were screened in 1,536-well plates with 500 cells, 5-uL per well for inhibition of cell viability (assessed by measuring ATP levels with CellTiterGlo).
# 2. NCATS MIPE 4.0 library of approved and investigational drugs were added using the Kalypsis pin tool. Wells treated with DMSO only for 100% viability and media only for 0% viability were used as controls.
# 3. The assay plates were covered and incubated for 48 hours in a 37C, 5% CO2 incubator with controlled humidity.
# 4. After 48 hours, CellTilter-GloTM luminescent substrate mix (Promega) reagent was added to the assay plate and plates we incubated for 5 min at room temperature.
# 5. Signal was measured as median relative luminescence units on a ViewLux (PerkinElmer) multiplate reader.
# [1] Heske CM, Davis MI, Baumgart JT, Wilson K, Gormally MV, Chen L, Zhang X, Ceribelli M, Duveau DY, Guha R, Ferrer M, Arnaldez FI, Ji J, Tran HL, Zhang Y, Mendoza A, Helman LJ, Thomas CJ. Matrix Screen Identifies Synergistic Combination of PARP Inhibitors and Nicotinamide Phosphoribosyltransferase (NAMPT) Inhibitors in Ewing Sarcoma. Clin Cancer Res. 2017 Dec 1;23(23):7301-7311. doi: 10.1158/1078-0432.CCR-17-1121. Epub 2017 Sep 12. PMID: 28899971; PMCID: PMC6636827.
# Potency is the fitted concentration of half-maximal effect.
SMILES,Potency,viability (% of control)
Nc1nc(Nc2ccc(S(N)(=O)=O)cc2)nn1C(=O)c1c(F)cccc1F,3.32 µM (active),–
COc1cc2c(Oc3ccc(NC(=O)C4(C(=O)Nc5ccc(F)cc5)CC4)cc3F)ccnc2cc1OCCCN1CCOCC1,8.33 µM (active),–
Cc1ccc(-c2ncn(-c3ccc(Nc4nccc(-c5cccc(N6CCOCC6)c5)n4)cc3)n2)cn1,0.372 µM (active),–
CC(O)C1C(=O)N2C(C(=O)O)=C(SC3CNC(C(=O)N(C)C)C3)C(C)C12 (stereo not given),–,86.8% (inactive)
COc1cccc2nc(-c3cccs3)nc(NN3C(=O)C=C(C)C3=O)c12,0.418 µM (active),–
CC(C)[C@H](C(=O)Nc1ccc(C(=O)NO)cc1)c1ccccc1,1.05 µM (active),–
CC1COC2(CCN(c3nc(=O)c4cc(C(F)(F)F)cc([N+](=O)[O-])c4s3)CC2)O1 (stereo not given),–,103% (inactive)
COc1cc(-c2nn(C3CCC(N4CCN(C(C)=O)CC4)CC3)c3ncnc(N)c23)ccc1NC(=O)c1cc2ccccc2n1C (stereo not given),2.96 µM (active),–
CC(C)(C)OC(=O)Nc1ccc(-c2cc(C(=O)NCCCCCCC(=O)NO)no2)cc1,2.64 µM (active),–
CC(=O)Nc1sc2c(c1-c1nc3ccccc3s1)CNC2,20.9 µM (active),–
CC(C)Nc1cc(C(F)(F)F)cc2nc(NC(=O)c3cccnc3)nn12,–,110% (inactive)
CN1CC[C@@H](c2c(O)cc(O)c3c(=O)cc(-c4ccccc4Cl)oc23)[C@@H](O)C1,0.0662 µM (active),–
CCC(=C(c1ccccc1)c1ccc(OCCN(C)C)cc1)c1ccccc1,26.4 µM (active),–
O=C(c1cncc(Br)c1)N1CCC(N2CCCC2)CC1,–,128% (inactive)
CNC(=O)c1ccccc1Nc1nc(Nc2ccc(N3CCOCC3)cc2OC)ncc1Cl,1.18 µM (active),–
COc1c(OCCCN2CCOCC2)ccc2c3n(c(=NC(=O)c4cnc(N)nc4)nc12)CCN3,0.457 µM (active),–
O=C(O)Cn1nnc(-c2cc(N3CCC(Oc4cc(F)ccc4Br)CC3)no2)n1,–,96.9% (inactive)
CC(C)=CCCC(C)=CCCC(C)=CCSc1ccccc1C(=O)O,2.35 µM (active),–
C[C@]1(CO)CN(c2cc(C(=O)Nc3ccc4c(c3)-c3c(c(C(N)=O)nn3-c3ccc(F)cc3)CC4)c(Cl)cn2)C[C@@]1(C)CO,11.8 µM (active),–
C#Cc1cccc(Nc2ncnc3cc(OC)c(OCCCCCCC(=O)NO)cc23)c1,0.0935 µM (active),–

SMILES,Potency,viability (% of control)
Cc1[nH]nc2ccc(-c3cncc(OC[C@@H](N)Cc4ccccc4)c3)cc12,1.18 µM (active),–
Cc1cn2c(-c3cn[nH]c3)cnc2c(Nc2ccc(C(=O)N3CCNCC3)cc2F)n1,20.9 µM (active),–
Nc1ccccc1NC(=O)c1ccc(CNc2nccc(-c3cccnc3)n2)cc1,1.32 µM (active),–
Nc1nccc(Oc2ccc(NC(=O)c3c[nH]cc(-c4ccc(F)cc4)c3=O)cc2F)c1Cl,18.7 µM (active),–
Nc1nc(NCCNc2ncc(-n3ccnc3)c(-c3ccc(Cl)cc3Cl)n2)ccc1[N+](=O)[O-],3.72 µM (active),–
Cc1c(CN2CCN(S(C)(=O)=O)CC2)sc2c(N3CCOCC3)nc(-c3cnc(N)nc3)nc12,0.0372 µM (active),–
CC[C@H]1CN2CCc3cc(OC)c(OC)cc3[C@H]2C[C@@H]1C[C@@H]1NCCc2cc(OC)c(OC)cc21,0.296 µM (active),–
C=CC(=O)Nc1cc2c(Nc3ccc(F)c(Cl)c3)ncnc2cc1C#CC(C)(C)N1CCN(C)CC1,1.05 µM (active),–
COc1ccc(CC2c3cc(OC)c(OC)cc3CC[N+]2(C)CCC(=O)OCCCCCOC(=O)CC[N+]2(C)CCc3cc(OC)c(OC)cc3C2Cc2ccc(OC)c(OC)c2)cc1OC (stereo not given),–,81% [at 5.15 µM] (inactive)
COC(=O)C1=C(C)NC(C)=C(C(=O)OCCN2CCN(C(c3ccccc3)c3ccccc3)CC2)C1c1cccc([N+](=O)[O-])c1 (stereo not given),–,108% (inactive)
Nc1cccc(-c2cc3c(Oc4cccc(O)c4)ncnc3[nH]2)c1,14.8 µM (active),–
Nc1ccccc1NC(=O)c1ccc(CNC(=O)OCc2cccnc2)cc1,1.66 µM (active),–
N#CCNC(=O)c1ccc(-c2ccnc(Nc3ccc(N4CCOCC4)cc3)n2)cc1,2.96 µM (active),–
CC(C)c1ccccc1Cc1cc(C(=O)Nc2ccc(S(=O)(=O)c3ccccc3C(C)(C)C)cc2)c(O)c(O)c1O,5.26 µM (active),–
NCC(=O)Nc1ccc(-n2nc(C(F)(F)F)cc2-c2ccc3c(ccc4ccccc43)c2)cc1,20.9 µM (active),–
CCCCOc1c(C(=O)c2c(F)cc(C)cc2F)cnc2n[nH]cc12,3.72 µM (active),–
Cc1cccc(C=NNc2cc(N3CCOCC3)nc(OCCc3ccccn3)n2)c1,18.7 µM (active),–
COc1cc2c(Nc3ccc(NC(=O)c4ccccc4)cc3)ncnc2cc1OCCCN1CCOCC1,20.9 µM (active),–
CCCCc1nc2cc(C=CC(=O)NO)ccc2n1CCN(CC)CC,1.66 µM (active),–
NC(=O)c1c(OCc2c(F)cc(Br)cc2F)nsc1NC(=O)NCCCCN1CCCC1,23.5 µM (active),–
